Measurements: PubChem BioAssay (NCI)
Compounds without any hit were thinned out: in the full panel of roughly 83,000, 20% have a hit.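 96-well plates, one dose, 48 hours. Percent growth reported; active if below 10.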 Values without a mark were called inactive.

Tested on: MDA-MB-468 breast
Experiment: NCI-60 one-dose screen, 48 h (100 = growth as untreated, 0 = no growth, -100 = all killed)
Settings: 10 µM unless noted

Row | SMILES | growth [%]
1 | COc1ccc(C(c2cc(OC)c(OC)c(OC)c2)N2CCCC2)cc1 (centres undefined) | 54.8
2 | CS(=O)(=O)c1ccc(-c2[nH]c3ccc(F)cc3c2/C=N/O)cc1 | 93.7
3 | COc1cc2nc(NC3CCCC3)nc(NC3CCN(C(C)C)CC3)c2cc1OC | 45.4
4 | CC(=O)CC(c1ccc([N+](=O)[O-])cc1)c1c(O)c2ccccc2oc1=O (centres undefined) | 104
